Source: PubChem BioAssay (NCI)
About 79,000 compounds went through this panel and 15% of them were active in at least one assay; those are over-represented in the sample as a whole. The source made the active and inactive calls. Rule as the data show it: active = growth inhibition above about 70%; inactive = the rest.

Key:
[1] = NCI Yeast Anticancer Drug Screen. Data for the rad50 strain (AID 155);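 also: 0% = growth of vehicle-only cultures of the same strain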; conditions: S. cerevisiae rad50 strain growth inhibition, active compounds read high
Summary of the method: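 DNA repair mutant yeast, compound exposure, growth read-out; inhibition is taken relative to vehicle.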

[2] = NCI Yeast Anticancer Drug Screen. Data for the mec2-1 strain (AID 157); conditions: S. cerevisiae mec2-1 strain, active compounds read high
Summary of the method: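 Compounds were applied to mec2-1 yeast cells. Their growth was then compared with that of vehicle-treated cultures to give growth inhibition.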

[3] = NCI Yeast Anticancer Drug Screen. Data for the sgs1 mgt1 strain (AID 161);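 also: 0% = growth of cultures given vehicle only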; conditions: S. cerevisiae sgs1 mgt1 strain, active compounds read high
Summary of the method: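 Compounds are added to genetically altered yeast, and growth is compared with cultures given vehicle alone to give percent inhibition.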

[4] = NCI Yeast Anticancer Drug Screen. Data for the cln2 rad14 strain (AID 165);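 also: 0% = growth equal to vehicle treated cultures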; conditions: S. cerevisiae cln2 rad14 strain, active compounds read high
Summary of the method: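 Strain: cln2 rad14 yeast, altered in cell cycle control and DNA damage repair. Read-out: growth inhibition vs vehicle.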

[5] = NCI Yeast Anticancer Drug Screen. Data for the bub3 strain (AID 167); conditions: S. cerevisiae bub3 mutant strain, active compounds read high
Summary of the method: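 In this screen, a yeast mutant lacking normal mitotic checkpoint function is challenged with compound. Relative growth versus vehicle gives the inhibition value.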

[6] = NCI Yeast Anticancer Drug Screen. Data for the mlh1 rad18 strain (AID 175); conditions: S. cerevisiae mlh1 rad18 strain growth inhibition, active compounds read high
Summary of the method: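 A repair-deficient yeast strain is exposed to test compound, and growth is scored relative to vehicle-treated controls.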

[7] = at 5.0 µM (retest, dose inferred, filed as 0.5)
[8] = at 50.0 µM (retest, dose inferred, filed as 5.0)

Measured: growth inhibition

Cc1cc(N=NC(N)=S)c2ccccc2c1O
active: [1]; at 50.0 µM 76.2%
inactive: [1]; [7] 4% | [1]; [8] 22% | [2]; [7] -3% | [2]; [8] 1% | [2]; at 50.0 µM 24.9% | [3]; [7] -5% | [3]; [8] 16% | [3]; at 50.0 µM 6.7% | [4]; [7] -2% | [4]; [8] -23% | [4]; at 50.0 µM -22.1% | [5]; [7] 2% | [5]; [8] 15% | [5]; at 50.0 µM 37.2% | [6]; [7] -40% | [6]; [8] -1% | [6]; at 50.0 µM 53.8%

O=S1(=O)CC2C1C1(Cl)OC2(Cl)c2ccccc21 (configuration not stated)
inactive: [1]; [7] 2% | [1]; [8] 13% | [2]; [7] 16% | [2]; [8] 9% | [2]; at 50.0 µM -9.25% | [3]; [7] 2% | [3]; [8] 6% | [3]; at 50.0 µM 31.1% | [4]; [7] -45% | [4]; [8] 17% | [4]; at 50.0 µM -1.65% | [5]; [7] -3% | [5]; [8] -9% | [5]; at 50.0 µM 21.4% | [6]; [7] 1% | [6]; [8] 1% | [6]; at 50.0 µM 27.6%
active: [1]; at 50.0 µM 75.2%

Oc1ccc(C2(c3ccc(O)c(Cl)c3)CC3CCC2C3)cc1Cl (configuration not stated)
active: [1]; [7] 98% | [1]; [8] 98% | [1]; at 50.0 µM 98% | [2]; [7] 99% | [2]; [8] 99% | [2]; at 50.0 µM 99.2% | [3]; [7] 99% | [3]; [8] 98% | [3]; at 50.0 µM 99.3% | [4]; [7] 99% | [4]; [8] 98% | [4]; at 50.0 µM 99% | [5]; [7] 99% | [5]; [8] 98% | [5]; at 50.0 µM 98.8% | [6]; [7] 99% | [6]; [8] 97% | [6]; at 50.0 µM 98.7%

ClCCOCCOc1c(Cl)cc(Cl)c(Cl)c1Cl
inactive: [1]; [7] 6% | [1]; [8] 12% | [1]; at 50.0 µM 58.4% | [2]; [7] 0% | [2]; [8] 13% | [2]; at 50.0 µM 27.6% | [3]; [7] 9% | [3]; [8] 58% | [3]; at 50.0 µM 43.5% | [4]; [7] 4% | [4]; [8] -11% | [4]; at 50.0 µM -26.7% | [5]; [7] 3% | [5]; [8] 14% | [5]; at 50.0 µM 59.6% | [6]; [7] 9% | [6]; [8] 26%
active: [6]; at 50.0 µM 71%

O=C(O)COc1ccccc1C(=O)O
inactive: [1]; [7] 0% | [1]; [8] -3% | [1]; at 50.0 µM 4.55% | [2]; [7] -2% | [2]; [8] -3% | [2]; at 50.0 µM 29.4% | [3]; [7] 1% | [3]; [8] 0% | [3]; at 50.0 µM -1.95% | [4]; [7] -2% | [4]; [8] 2% | [4]; at 50.0 µM 23.8% | [5]; [7] -5% | [5]; [8] -5% | [5]; at 50.0 µM 11.6% | [6]; [7] 1% | [6]; [8] -1% | [6]; at 50.0 µM 5.7%

CCC[CH2][Ge]([CH2]CCC)([CH2]CCC)[O]C(=O)C(OC(C)=O)c1ccccc1 (configuration not stated)
inactive: [4]; [7] 55% | [4]; [8] 55% | [5]; [7] 62% | [5]; [8] 62%
active: [1]; [7] 95% | [1]; [8] 95% | [1]; at 50.0 µM 78% | [2]; [7] 85% | [2]; [8] 85% | [2]; at 50.0 µM 75.2% | [3]; [7] 98% | [3]; [8] 98% | [3]; at 50.0 µM 86% | [4]; at 50.0 µM 71% | [5]; at 50.0 µM 85% | [6]; [7] 87% | [6]; [8] 87% | [6]; at 50.0 µM 79.5%

Cc1c(N)nc(C(CC(N)=O)NCC(N)C(N)=O)nc1C(=O)NC(C(=O)NC(C)C(O)C(C)C(=O)NC(C(=O)NCCc1nc(-c2nc(C(=O)NCCCNC(C)c3ccccc3)cs2)cs1)C(C)O)C(OC1OC(CO)C(O)C(O)C1OC1OC(CO)C(O)C(OC(N)=O)C1O)c1cnc[nH]1 (configuration not stated)
active: [1]; [7] 97% | [1]; [8] 98% | [1]; at 50.0 µM 92.2% | [2]; [7] 97% | [2]; [8] 99% | [2]; at 50.0 µM 93.5% | [3]; [7] 95% | [3]; [8] 98% | [3]; at 50.0 µM 93.5% | [4]; [7] 85% | [4]; [8] 93% | [4]; at 50.0 µM 90.4% | [5]; [7] 93% | [5]; [8] 98% | [5]; at 50.0 µM 93.3% | [6]; [7] 98% | [6]; [8] 99% | [6]; at 50.0 µM 92.2%

COc1ccc(C)cc1NC(=O)ON=C1CCCCC1
active: [1]; [8] 83% | [1]; at 50.0 µM 88.2% | [2]; [8] 88% | [2]; at 50.0 µM 91.8% | [3]; [8] 92% | [3]; at 50.0 µM 91.9% | [4]; [8] 81% | [4]; at 50.0 µM 90.5% | [5]; [8] 91% | [5]; at 50.0 µM 91.7% | [6]; [8] 94% | [6]; at 50.0 µM 90.5%
inactive: [1]; [7] 45% | [2]; [7] 35% | [3]; [7] 47% | [4]; [7] 38% | [5]; [7] 30% | [6]; [7] 48%

C=CCOc1c(CCC)cc(CN)cc1CCC
inactive: [1]; [7] -2% | [1]; [8] 2% | [1]; at 50.0 µM 4.45% | [2]; [7] -2% | [2]; [8] -6% | [2]; at 50.0 µM -8.2% | [3]; [7] 5% | [3]; [8] 23% | [3]; at 50.0 µM 24.6% | [4]; [7] 1% | [4]; [8] -7% | [4]; at 50.0 µM 58.5% | [5]; [7] -3% | [5]; [8] 7% | [5]; at 50.0 µM 2.55% | [6]; [7] -1% | [6]; [8] 11% | [6]; at 50.0 µM 49.8%
